The nature of experiment [1]: qHTS assay to identify small molecule antagonists of the thyroid receptor (TR) signaling pathway - cell viability counter screen (AID 743064). Further: nearly all actives have a fitted effect of over 50% in size. An outline of the steps:
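GH3.TRE-Luc rat pituitary cells carrying a TRE-luciferase reporter were treated with compound plus 1 nM T3 (final) for 23.5 h at 37 °C. Viability was then read in the same wells by CellTiter-Fluor fluorescence after a further 30 min.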
(In qHTS, concentration-response curves come from the screen itself.)

The test system of experiment [2] is thyroid hormone receptor (rat, GH3 cells). In words: qHTS assay to identify small molecule agonists of the thyroid receptor (TR) signaling pathway (AID 743066; calls by dose curve).
The target in experiment [3] is Estrogen receptor (Homo sapiens) (UniProt P03372). In words: qHTS assay to identify small molecule antagonists of the estrogen receptor alpha (ER-alpha) signaling pathway (AID 743069; active means well fitted curve in the direction sought with a large enough effect in the signal ratio in the repeat runs, not every such curve was filed as active; the % refers to the signal ratio). The gist of the method:
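Fluorescence intensity from a beta-lactamase FRET substrate served as the read-out. Cells: HEK293 with stably integrated ER-alpha-UAS-bla reporter. Agonist 17beta-estradiol was co-added with compounds; incubation 18 hr at 37C, substrate 2 hr at room temperature.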

A short description of experiment [4]: qHTS assay to identify small molecule antagonists of the estrogen receptor alpha (ER-alpha) signaling pathway - cell viability counter screen (AID 743074; calls by dose curve; further: nearly all actives have a fitted effect of over 45% in size).
Experiment [5] concerns the target Estrogen receptor (Homo sapiens) (UniProt P03372). In words: qHTS assay to identify small molecule agonists of the estrogen receptor alpha (ER-alpha) signaling pathway (AID 743075; calls by dose curve).
Experiment [6] has the same target. In words: qHTS assay to identify small molecule agonists of the estrogen receptor alpha (ER-alpha) signaling pathway using the BG1 cell line (AID 743079). Further: nearly all actives have a fitted effect of over 20% in size. Further: potency means the concentration at half of the fitted maximal effect.
A short description of experiment [7]: qHTS assay to identify small molecule antagonists of the estrogen receptor alpha (ER-alpha) signaling pathway using the BG1 cell line - cell viability counter screen (AID 743081).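 Further: compound given together with 17beta-estradiol as the ER stimulus; series mostly up to about 70 µM; nearly all actives have a fitted effect of over 45% in size.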
A further experiment concerns the target Aromatase (Homo sapiens) (UniProt P11511). Kind of experiment: qHTS assay to identify aromatase inhibitors (AID 743083). Further: series mostly up to about 70 µM; nearly all actives have a fitted effect of over 55% in size.
Experiment [8] is described as follows: qHTS assay to identify aromatase inhibitors - cell viability counter screen (AID 743084).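 Further: cells stimulated with testosterone during compound exposure; nearly all actives have a fitted effect of over 55% in size.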
The target of experiment [9] is Aryl hydrocarbon receptor (Homo sapiens) (UniProt P35869). In words: qHTS assay to identify small molecule that activate the aryl hydrocarbon receptor (AhR) signaling pathway (AID 743085).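 Further: HG2L7.5c1 human HepG2 liver cells with stably integrated DRE-driven firefly reporter; series mostly up to about 70 µM; nearly all actives have a fitted effect of over 15% in size.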 The gist of the method:
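HepG2 cells (HG2L7.5c1) stably carrying a firefly luciferase reporter driven by 20 dioxin responsive elements were exposed to compound for 24 h at 37C after a 5 h settling period; luminescence rise (ONE-Glo) indicated activation.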

The nature of experiment [10]: qHTS assay to identify small molecule that activate the aryl hydrocarbon receptor (AhR) signaling pathway - cell viability counter screen (AID 743086).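 Further: HepG2 liver cells carrying the AhR DRE luciferase reporter; series mostly up to about 70 µM; nearly all actives have a fitted effect of over 45% in size.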 The gist of the method:
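Cytotoxicity counter screen: CellTiter-Fluor signal (30 min, 37 C) in 4000 HepG2 cells/well carrying the DRE-luciferase reporter, following 24 h compound exposure at 37 C.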

In experiment [11] the target is Peroxisome proliferator-activated receptor gamma (Homo sapiens) (UniProt P37231). In words: qHTS assay to identify small molecule agonists of the peroxisome proliferator-activated receptor gamma (PPARg) signaling pathway (AID 743094; active means well fitted activation curve with a large enough effect in the signal ratio in the repeat runs, not every such curve was filed as active; the % refers to the signal ratio). The gist of the method:
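Cells from the PPARg UAS-bla HEK293H line are plated and incubated 5 h at 37C. Compounds in DMSO are pinned in and left 17 h at 37C. LiveBLAzer B/G substrate is then added for 1 h at room temperature before fluorescence is measured.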

Experiment [12] can be described thus: qHTS assay to identify small molecule antagonists of the peroxisome proliferator-activated receptor gamma (PPARg) signaling pathway - cell viability counter screen (AID 743194). Further: nearly all actives have a fitted effect of over 55% in size. The gist of the method: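 Viability was measured as CellTiter-Glo luminescence in GeneBLAzer PPARg UAS-bla HEK293H cells. These cells had been exposed 17 h at 37 C to compounds together with rosiglitazone at 50 nM final, with the beta-lactamase readout taken in the same wells.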

Experiment [13] is described as follows: qHTS assay for small molecule agonists of the antioxidant response element (ARE) signaling pathway - cell viability counter screen (AID 743203; calls by dose curve; further: nearly all actives have a fitted effect of over 55% in size). The gist of the method:
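Cytotoxicity was tested in parallel with the ARE reporter screen. ARE-bla HepG2 cells were exposed to compounds for 16 hrs, and viability was taken from CellTiter-Glo luminescence.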

Experiment [14] can be described thus: qHTS assay for small molecule activators of the heat shock response signaling pathway - cell viability counter screen (AID 743209). Further: nearly all actives have a fitted effect of over 50% in size. An outline of the steps: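 Cytotoxicity counter screen run in parallel with the HSE beta-lactamase reporter, using the same wells. HeLa HSE-bla cells received compound for 5 h at 37 C; ATP-based CellTiter-Glo luminescence was measured after 30 min at room temperature.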

A short description of experiment [15]: qHTS assay for small molecule activators of the heat shock response signaling pathway (AID 743210; active means well fitted activation curve with a large enough effect in the signal ratio in the repeat runs, with a control signal flat, not every such curve was filed as active; the % refers to the signal ratio;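 further: HeLa cells with beta-lactamase reporter driven by heat shock elements; series mostly up to about 63 µM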). An outline of the steps: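 Fluorescence from a cleaved B/G FRET substrate (2.5 h, room temp) reports HSE-driven beta-lactamase in HeLa cells treated 5 h at 37 C with DMSO-dissolved compounds.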
Experiment [16] in a line: qHTS assay for small molecule agonists of the antioxidant response element (ARE) signaling pathway (AID 743202; active means well fitted activation curve with a large enough effect in the signal ratio in the repeat runs, not every such curve was filed as active; the % refers to the signal ratio; further: potency means the concentration at half of the fitted maximal effect). An outline of the steps:
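Beta-lactamase reporter activity, read as fluorescence intensity, reflects ARE/Nrf2 pathway induction in HepG2 cells after 16 h compound exposure at 37 C; substrate loading was 2 h at room temperature.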

Experiment [17] is described as follows: qHTS assay to identify small molecule antagonists of the estrogen receptor alpha (ER-alpha) signaling pathway using the BG1 cell line (AID 743080; calls by dose curve;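 further: BG1 cells stimulated with 17beta-estradiol alongside compound; series mostly up to about 70 µM; nearly all actives have a fitted effect of over 25% in size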). An outline of the steps:
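Luminescence from a 4×ERE-luciferase reporter in BG1-Luc-4E2 cells served as read-out. Cells, pre-cultured 5 days in stripped-serum phenol-red-free medium, were exposed to compound with 17beta-estradiol co-stimulation for 21.5 h at 37 C.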

For experiment [18], the target named is Peroxisome proliferator-activated receptor gamma (Homo sapiens) (UniProt P37231). In words: qHTS assay to identify small molecule antagonists of the peroxisome proliferator-activated receptor gamma (PPARg) signaling pathway (AID 743191; calls by dose curve; further: series mostly up to about 63 µM; nearly all actives have a fitted effect of over 30% in size). An outline of the steps:
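Beta-lactamase reporter under UAS control in HEK293H PPARg-bla cells; compound treatment 17 h at 37C. Read-out: fluorescence intensity after 1 h room-temperature incubation with LiveBLAzer B/G FRET substrate.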

Inconclusive results are not listed. Active and inactive are the calls of the source. Unless noted, the call rests on the fitted dose curve; in most records, active means well fitted curve in the direction sought with a large enough effect in the repeat runs; inconclusive means weak or mixed curves; inactive means no such curve, though single readings can be large; an effect the other way counts as inactive or inconclusive.

Chain of Estrogen receptor (Homo sapiens) (P03372 whole entry, looked up): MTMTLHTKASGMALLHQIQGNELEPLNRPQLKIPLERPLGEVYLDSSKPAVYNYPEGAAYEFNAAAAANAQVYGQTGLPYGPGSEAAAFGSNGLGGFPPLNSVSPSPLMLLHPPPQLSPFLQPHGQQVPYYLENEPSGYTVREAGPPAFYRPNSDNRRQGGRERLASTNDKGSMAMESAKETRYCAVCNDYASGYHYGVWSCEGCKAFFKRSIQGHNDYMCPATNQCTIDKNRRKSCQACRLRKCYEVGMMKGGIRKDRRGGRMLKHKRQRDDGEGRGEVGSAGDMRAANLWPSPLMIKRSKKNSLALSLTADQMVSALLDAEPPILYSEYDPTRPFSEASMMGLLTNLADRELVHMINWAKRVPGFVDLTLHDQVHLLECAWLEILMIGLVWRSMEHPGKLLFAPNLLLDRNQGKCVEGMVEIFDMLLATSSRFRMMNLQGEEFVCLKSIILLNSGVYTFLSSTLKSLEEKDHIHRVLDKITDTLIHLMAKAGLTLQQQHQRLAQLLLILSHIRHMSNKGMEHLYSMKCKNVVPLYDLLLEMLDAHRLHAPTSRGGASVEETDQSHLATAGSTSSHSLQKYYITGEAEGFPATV
Chain of Peroxisome proliferator-activated receptor gamma (Homo sapiens) (P37231 whole entry, looked up): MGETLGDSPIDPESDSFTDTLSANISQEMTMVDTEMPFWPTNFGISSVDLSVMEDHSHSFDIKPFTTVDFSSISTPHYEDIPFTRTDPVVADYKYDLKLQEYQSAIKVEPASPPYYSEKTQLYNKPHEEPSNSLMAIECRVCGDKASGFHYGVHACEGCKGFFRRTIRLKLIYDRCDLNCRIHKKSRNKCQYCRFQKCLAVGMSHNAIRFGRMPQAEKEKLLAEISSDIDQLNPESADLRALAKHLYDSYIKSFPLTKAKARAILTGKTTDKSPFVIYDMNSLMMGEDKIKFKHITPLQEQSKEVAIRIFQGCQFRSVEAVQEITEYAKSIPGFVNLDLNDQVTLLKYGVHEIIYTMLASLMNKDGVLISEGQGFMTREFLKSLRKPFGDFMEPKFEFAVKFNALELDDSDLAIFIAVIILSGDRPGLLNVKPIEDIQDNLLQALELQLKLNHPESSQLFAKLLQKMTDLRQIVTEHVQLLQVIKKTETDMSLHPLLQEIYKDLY
Chain of Aromatase (Homo sapiens) (P11511 whole entry, looked up): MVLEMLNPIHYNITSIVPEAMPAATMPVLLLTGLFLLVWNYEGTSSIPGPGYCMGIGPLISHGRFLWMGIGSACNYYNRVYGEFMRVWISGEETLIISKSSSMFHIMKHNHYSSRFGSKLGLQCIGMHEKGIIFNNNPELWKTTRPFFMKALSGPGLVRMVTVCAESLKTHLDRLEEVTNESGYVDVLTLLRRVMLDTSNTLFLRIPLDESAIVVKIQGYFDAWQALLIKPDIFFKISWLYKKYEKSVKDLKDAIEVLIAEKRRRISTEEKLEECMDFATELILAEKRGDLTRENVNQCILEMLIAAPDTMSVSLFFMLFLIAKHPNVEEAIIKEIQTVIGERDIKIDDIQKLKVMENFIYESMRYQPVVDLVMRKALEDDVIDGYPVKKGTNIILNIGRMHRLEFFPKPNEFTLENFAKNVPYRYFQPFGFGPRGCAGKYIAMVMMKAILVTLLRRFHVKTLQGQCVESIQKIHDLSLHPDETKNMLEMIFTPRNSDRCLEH
Chain of Aryl hydrocarbon receptor (Homo sapiens) (P35869 whole entry, looked up): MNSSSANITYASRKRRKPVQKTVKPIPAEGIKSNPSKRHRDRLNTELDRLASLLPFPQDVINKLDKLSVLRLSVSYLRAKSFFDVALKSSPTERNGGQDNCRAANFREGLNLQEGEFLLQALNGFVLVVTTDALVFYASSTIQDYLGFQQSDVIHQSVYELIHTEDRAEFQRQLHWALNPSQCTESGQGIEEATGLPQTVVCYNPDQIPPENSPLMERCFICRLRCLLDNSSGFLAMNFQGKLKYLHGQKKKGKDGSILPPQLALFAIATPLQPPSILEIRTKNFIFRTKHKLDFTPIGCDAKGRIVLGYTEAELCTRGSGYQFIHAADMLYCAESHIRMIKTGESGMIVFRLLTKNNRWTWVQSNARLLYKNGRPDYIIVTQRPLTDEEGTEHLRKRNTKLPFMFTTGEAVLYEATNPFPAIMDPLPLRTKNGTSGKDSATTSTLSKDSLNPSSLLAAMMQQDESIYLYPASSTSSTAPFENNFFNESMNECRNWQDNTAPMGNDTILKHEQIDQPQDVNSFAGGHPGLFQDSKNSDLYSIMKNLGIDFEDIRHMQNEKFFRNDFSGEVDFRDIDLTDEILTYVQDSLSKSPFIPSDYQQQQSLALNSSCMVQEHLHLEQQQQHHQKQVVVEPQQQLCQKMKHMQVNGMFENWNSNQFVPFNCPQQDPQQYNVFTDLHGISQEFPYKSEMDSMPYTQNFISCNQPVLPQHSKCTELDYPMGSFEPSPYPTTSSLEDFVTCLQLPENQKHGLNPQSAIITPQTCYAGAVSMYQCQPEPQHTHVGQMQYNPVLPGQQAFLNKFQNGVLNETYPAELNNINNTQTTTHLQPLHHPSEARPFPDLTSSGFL

With `CCCCCCCCCCOC(C)=O`, the Potency entry in experiment [1], in experiment [5], in experiment [7], in [8], in [9] and in [10] was “inactive” each time. Also, the Potency entry in [11] and in experiment [14] was “inactive” each time. For the same compound, the outcome (in experiment [2]; in [3]; in [4]; with Aromatase (Homo sapiens); in experiment [12]; in [13]) was inactive. In [15], the call was inactive. Moreover, the Potency in experiment [6] is 61.1 µM (active).

Regarding `OCC1CCC(CO)CC1` (stereo not given), the Potency entry in experiment [1], in experiment [5], in [6], in experiment [7], in experiment [8] and in experiment [9] was “inactive” in each case. Besides, the Potency result in experiment [10], in experiment [11], in experiment [16] and in experiment [14] was “inactive” in each case. The outcome (in experiment [2]; in [3]; in experiment [4]; in the experiment with Aromatase (Homo sapiens); in experiment [12]; in experiment [13]) was inactive. Moreover, in [15], the compound was called inactive.

Regarding `C/C=C(\C)C(C)=O`, the Potency entry in experiment [1], in [5], in experiment [6], in [7], in [8] and in experiment [9] was “inactive” in each case. Besides, the Potency entry in [10], in experiment [11], in [16] and in experiment [14] was “inactive” throughout. The outcome (in [3]; in experiment [4]; in experiment [17]; with Aromatase (Homo sapiens); in experiment [18]; in [12]) was inactive. The compound was classed as inactive in experiment [13] and in experiment [15].

With `COC(=O)/C=C\C(=O)O`, the Potency entry in experiment [1], in experiment [5], in [6], in experiment [7], in experiment [8] and in experiment [9] was “inactive” throughout. Moreover, the Potency result in [10], in experiment [11] and in experiment [14] was “inactive” in each case. Moreover, the outcome (in [2]; in [3]; in experiment [4]; in the experiment with Aromatase (Homo sapiens); in experiment [12]; in [13]) was inactive. For the same compound, the Potency in experiment [16] is 27.3 µM (active).

With `CC1=C(C(=O)O)N2C(=O)[C@@H](NC(=O)[C@H](N)C3=CCC=CC3)[C@H]2SC1`, the Potency result in experiment [1], in experiment [5], in experiment [6], in experiment [8], in experiment [9] and in experiment [10] was “inactive” throughout. The Potency entry in experiment [11], in [16] and in experiment [14] was “inactive” in each case. The outcome (in experiment [2]; in [3]; with Aromatase (Homo sapiens); in [18]; in experiment [12]; in [13]) was inactive.

As for `CN(C)CCCCl`, the Potency result in experiment [1], in [5], in experiment [7], in experiment [8], in [10] and in experiment [16] was “inactive” in each case. In addition, the Potency entry in experiment [14] was “inactive”. Further, the call (in experiment [2]; in [3]; in experiment [4]; in experiment [17]; in the experiment with Aromatase (Homo sapiens); in [12]) was inactive. Also, the result in experiment [13] and in experiment [15] was inactive.

Take `C=CCOC(=O)CCCCCC`: the Potency entry in experiment [1], in [7], in experiment [8], in experiment [9], in [10] and in experiment [11] was “inactive” each time. Besides, the Potency result in [16] and in experiment [14] was “inactive” each time. Further, the compound was classed as inactive (in experiment [4]; with Aromatase (Homo sapiens); in [12]; in experiment [13]; in experiment [15]).

As to `C=CC(=O)OCC1CCCO1` (stereo not given), the Potency result in experiment [1], in [5], in experiment [6], in experiment [7], in experiment [8] and in experiment [9] was “inactive” in each case. Also, the Potency entry in experiment [11] and in [14] was “inactive” each time. The compound was called inactive (in [3]; in experiment [17]; with Aromatase (Homo sapiens); in experiment [12]; in experiment [13]).

Consider `CCCCCCCCCOC(=O)CCCCC(=O)OCCCCCCC`, for which the Potency result in experiment [1], in experiment [7], in experiment [8], in experiment [9], in [10] and in experiment [11] was “inactive” throughout. Further, the Potency result in experiment [14] is “inactive”. The outcome (in experiment [4]; with Aromatase (Homo sapiens); in experiment [12]; in [13]; in experiment [15]) was inactive.
